# Hits are enriched below; roughly 0.9% of the tested compounds scored in any of these assays.
# TAR Tat displ: TAR RNA-Tat peptide displacers, HIV-1, primary screen, biochemical, FRET, FAM/TAMRA-labeled Tat; HIV-1 TAR RNA, Tat peptide displacement FRET; stronger effect = higher value; z-score (concentration not given with the values); hit rate 0.6% among 100,000; AID 1259389, 2018; active = z-score of 3 or more in at least 2 runs
# CDC25B-CDK2 inh: primary biochemical HTRF screen for blockers of M-phase inducer phosphatase 2 binding to CDK2/cyclin A; AID 1259370, 2018; P30305+P24941; z-score (no concentration beside the values); hit rate 0.72% among 94,000; HTRF CDC25B-CDK2/CyclinA binding, anti-His/anti-Flag; stronger effect = higher value; in the data active = z-score above about 3.2
# A number is an active result; i = inactive; nt = not tested or not shown.
SMILES,TAR Tat displ,CDC25B-CDK2 inh
CN(Cc1ccccc1)C(c1ccc(F)cc1)c1c(O)[nH]c(=O)[nH]c1=O (stereo not given),nt,i
CCOC(=O)C1CCCN(c2cc(NCC(C)C)c3c4c(onc24)-c2ccccc2C3=O)C1 (stereo not given),i,i
CN1C(C(=O)Nc2sc3c(c2C#N)CCC3)=CC(c2ccco2)=NS1(=O)=O,6.1,i
CC1CCC(C(=O)Nc2cc3c(cc2N2CCOCC2)n(C)c(=O)n3C)CC1 (stereo not given),i,i
CC1CCCN(c2nn3c(=O)c(C(=O)NCCCOC(C)C)cnc3s2)C1 (stereo not given),i,nt
Cc1cccc(CSc2nc3c(c(=O)[nH]2)C(c2ccc(O)c(O)c2)CC(=O)N3)c1 (stereo not given),12.4,i
Cc1sc2nc(CNc3ccccc3Cl)[nH]c(=O)c2c1C,i,i
O=C1Nc2cc(Cl)ccc2SC2CCCCC2O1 (stereo not given),nt,20.2
CC1=C(c2ccccc2)S(=O)(=O)NC1=NCCCN1CCN(c2cc(C)ccc2C)CC1,i,13.3
Cc1nnc(NC(=O)C(=O)c2cc(C)n(-c3ccc(Cl)cc3)c2C)s1,i,i
O=C(O)c1ccc2c(c1)[C@@H]1C=CC[C@@H]1[C@H](c1cccc(C(F)(F)F)c1)N2,nt,i
CN(C)[C@@H]1C(=O)C(C(=O)NCN2CCCC2)=C(O)[C@@]2(O)C(=O)C3=C(O)c4c(O)cccc4[C@@](C)(O)C3CC12 (stereo not given in full),14.1,nt
O=C(Cc1ccc(NC(=O)N2CCSc3ncccc32)cc1)Nc1ccc(Br)cc1,i,16
C=CCN1C(C(=O)c2ccccc2)=C(OC(=O)c2ccccc2OC)c2ccccc2S1(=O)=O,nt,i
Fc1ccc(-c2noc3ncnc(Nc4ccc(Cl)cc4)c23)cc1,i,nt
COc1cc2nc(Nc3ccc(C)c(Cl)c3)nc(N)c2cc1OC,i,i
N#Cc1c(NC(=O)c2cc3ncc(Br)cn3n2)sc2c1CCCC2,7.3,i
Cc1cc(C)c(S(=O)(=O)Nc2cc(Br)c(O)c3ccccc23)c(C)c1,nt,19
CCN(C(=O)C(=O)c1c[nH]c2ccccc12)C1CCCCC1,nt,i
c1coc(-c2nc3ccccc3nc2-c2ccco2)c1,nt,i
C[C@@H]1O[C@@H](O[C@H]2[C@H](Oc3cc(O)c4c(c3)O[C@H](c3ccc(O)cc3)CC4=O)O[C@H](CO)[C@@H](O)[C@@H]2O)[C@H](O)[C@H](O)[C@H]1O,i,nt
CCOc1ccc(S(=O)(=O)NCCc2csc3nc(-c4cccs4)nn23)cc1,i,nt
Cc1ncc(COP(=O)(O)O)c(C=Nc2ccc3ccccc3c2)c1O,nt,13.9
O=C(O)c1c[nH]c2c(ccc3ccccc32)c1=O,9.31,i
CC(=O)NCCNC(=O)c1ccc2c(=O)[nH]c3c(C(=O)NC4CCCC4)sc(=S)n3c2c1,i,nt
SMILES,TAR Tat displ,CDC25B-CDK2 inh
Cc1ccc(-c2nc(SCC(=O)Nc3ccc(C)c(C)c3)n3[nH]c(=O)cc3n2)cc1,19,nt
COCCNC(=O)c1cc2c(s1)-c1ccsc1CC2,i,nt
CN(Cc1ccccc1)C(=O)CSc1nc(-c2ccccc2)nc2cc(=O)[nH]n12,10,nt
COc1ccc(S(=O)(=O)C(CNC(=O)C2CC2)c2cccs2)cc1 (stereo not given),i,nt
Cc1sc2c(c1C)CSC(C(=O)NCc1ccco1)=C2,3.6,nt
COc1ccc(OC)c(C2/C(=C(/O)c3ccc(C)cc3)C(=O)C(=O)N2c2cccnc2)c1 (stereo not given),i,5.95
COc1ccc([C@@H]2CC(=O)c3c(O)cc(O[C@@H]4O[C@H](CO)[C@@H](O)[C@H](O)[C@H]4OC4O[C@@H](C)[C@H](O)[C@@H](O)[C@H]4O)cc3O2)cc1O (stereo not given in full),4.4,nt
Oc1ccc([C@H]2Oc3cc(O)cc(O)c3C[C@H]2O)cc1,i,nt
CSc1ccc(C2CC(=O)N3CN(C4CCCCC4)CSC3=C2C#N)cc1 (stereo not given),i,i
Cc1cccc(NS(=O)(=O)c2c(C)nc3sc4cc(C)ccc4n3c2=O)c1,i,nt
Cc1ccc([C@@H]2Nc3c(F)cccc3[C@@H]3C=CC[C@@H]32)cc1,nt,i
CCOC(=O)C1CCN(c2cc(C)nc3nc(-c4ccco4)nn23)CC1,i,nt
Cc1nc2sccn2c1C(=O)NN,nt,15.1
CC1(C)Cc2ccccc2-c2nnc(-c3ccccc3Cl)n21,i,i
COc1c(Cl)c(C)c2c(c1Cl)OC(=O)c1c(C)c(Cl)c(O)c(Cl)c1O2,30.2,nt
Fc1ccc(-n2cc(-c3ccccc3)c3c(N4CCCC4)ncnc32)cc1,i,nt
Cc1nc2cc(NCc3ccco3)ccc2n1C,i,16
O=C(Nc1ccccc1SCc1cc(=O)n2nc(C3CC3)sc2n1)c1cccs1,i,nt
CN1/C(=C\c2cc[n+](C)cc2)Sc2ccccc21,7.52,i
CCn1c(=O)/c(=C2\Sc3ccccc3N2C)s/c1=C\c1cccc[n+]1C,i,nt
CCn1c(SC)nnc1-c1nonc1NC(C)=O,i,i
CCCS(=O)(=O)c1oc(-c2ccc(F)cc2)nc1S(=O)(=O)c1ccc(F)cc1,i,i
Cc1cc(C)n(CCCO)c(=O)c1C#N,i,i
Brc1ccc(C(c2nnc(-c3ccccc3)o2)N2CCN(c3ncccn3)CC2)cc1 (stereo not given),i,i
COCCNc1cc(N2CCN(c3ccccn3)CC2)c2noc3c2c1C(=O)c1ccccc1-3,i,i
SMILES,TAR Tat displ,CDC25B-CDK2 inh
O=C(c1cnn(-c2ccc(F)cc2F)c1C1CCNCC1)N1CCN(c2ccc(F)cc2)CC1,i,nt
CC(=O)NCc1c(Cl)cccc1Sc1ccc(Cl)cc1,nt,i
Cc1nnc(NC(=O)CSc2ccc3nnc(-c4ccc(F)cc4)n3n2)s1,nt,i
O=C(O)C1Nc2c(O)cccc2C2C=CCC12 (stereo not given),nt,i
Cc1c(Br)sc(Br)c1-c1ccccc1,nt,i
O=C(c1cc(O)c(O)c(O)c1)c1ccc(O)c(O)c1O,32.5,nt
COc1ccc(/C=C/c2cc(O)cc(O[C@@H]3O[C@H](CO)[C@@H](O)[C@H](O)[C@H]3O)c2)cc1O,i,nt
CCCN1CCN(c2ncc3c(n2)CCN(Cc2ccccc2C)C3)CC1,i,nt
Cn1c(=O)n(Cc2ccccc2F)c(=O)c2c1nc1n2CCN1Cc1ccco1,4.7,nt
CC(C)NC[C@H](O)c1ccc(O)c(O)c1,nt,i
Cc1ccc(C)n1-c1ccc(SCC(=O)O)cc1,27,i
Cc1csc2nc(COc3ccccc3)cc(=O)n12,i,i
N.N.N.N.N.N.N.N.N.N.N.N.N.N.O.O.[Cl-].[Cl-].[Cl-].[Cl-].[Cl-].[Cl-].[Ru+4].[Ru+5].[Ru+5],nt,4.2
Cc1cccc(C(=O)N2c3ncnn3C3(CCCCC3)[C@@H]3CCCC[C@@H]32)c1,9.19,i
Cc1cccc(CSc2nc3c(c(=O)[nH]2)C(c2cc(F)cc(F)c2)CC(=O)N3)c1 (stereo not given),i,i
COc1ccc(-n2c(=O)[nH]c(=O)c3sc(N)nc32)cc1,7.27,i
O=C(NCc1cccc(Cl)c1)c1sc(=S)n2c1[nH]c(=O)c1ccccc12,i,nt
O=C1c2ccccc2-c2onc3c(N4CCN(C5CCCCC5)CC4)cc(NCCO)c1c23,i,i
CCOC(=O)C1CCN(S(=O)(=O)c2ccc3c(c2)OCC(C(=O)N2CCOCC2)O3)CC1 (stereo not given),i,nt
CC1CC(=O)Nc2cc(S(=O)(=O)Nc3cccc(Cl)c3)ccc2S1 (stereo not given),i,nt
O=C(CN1C(=O)c2ccccc2Sc2ncccc21)Nc1ccc2c(c1)OCO2,12.6,nt
O=c1[nH]c2ccc(NCc3ccc(-c4ccccc4F)o3)cc2[nH]1,i,4.7
